In PubChem BioAssay (NCI):
The panel holds about 79,000 compounds, 15% with a hit somewhere; the sample as a whole holds those more often. Values without a mark were called inactive. Active and inactive are the calls of the source. Cut-off read from the data, not from the text of the source: active = growth inhibition above about 70%; inactive = the rest.

Assays:
[1] = NCI Yeast Anticancer Drug Screen. Data for the rad50 strain (AID 155);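 note: 0% = growth of vehicle-only cultures of the same strain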; details: S. cerevisiae rad50 strain growth inhibition; at 50.0 µM; stronger effect = higher value
Summary of the method: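 Compounds were tested on a yeast strain with an engineered DNA damage repair alteration; the reported value is growth inhibition normalised to vehicle treatment.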

[2] = NCI Yeast Anticancer Drug Screen. Data for the mec2-1 strain (AID 157); details: S. cerevisiae mec2-1 strain, at 50.0 µM, stronger effect = higher value
Summary of the method: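 Vehicle-treated cultures served as reference for growth inhibition of compound-exposed mec2-1 yeast.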

[3] = NCI Yeast Anticancer Drug Screen. Data for the sgs1 mgt1 strain (AID 161);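 note: 0% = growth of cultures given vehicle only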; details: S. cerevisiae sgs1 mgt1 strain, at 50.0 µM, stronger effect = higher value
Summary of the method: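 Mutant yeast exposed to compound; growth scored against vehicle-only wells.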

[4] = NCI Yeast Anticancer Drug Screen. Data for the cln2 rad14 strain (AID 165);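 note: 0% = growth equal to vehicle treated cultures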; details: S. cerevisiae cln2 rad14 strain, at 50.0 µM, stronger effect = higher value
Summary of the method: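 Each compound was tested on cln2 rad14 yeast. Inhibition of growth was calculated against vehicle-exposed controls.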

[5] = NCI Yeast Anticancer Drug Screen. Data for the bub3 strain (AID 167); details: S. cerevisiae bub3 mutant strain, at 50.0 µM, stronger effect = higher value
Summary of the method: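 Growth of a checkpoint-deficient yeast mutant is measured after compound exposure. Values represent inhibition relative to vehicle.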

[6] = NCI Yeast Anticancer Drug Screen. Data for the mlh1 rad18 strain (AID 175); details: S. cerevisiae mlh1 rad18 strain growth inhibition; at 50.0 µM; stronger effect = higher value
Summary of the method: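 Vehicle-treated cultures served as the reference for growth inhibition in a yeast strain carrying DNA damage repair alterations exposed to each compound.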

Structure (SMILES) | growth inhibition [1] | growth inhibition [2] | growth inhibition [3] | growth inhibition [4] | growth inhibition [5] | growth inhibition [6]
CCCCCCO[Si](OCCCCCC)(OCCCCCC)OCCCCCC | -35.1% | -32.4% | -10.8% | 17.4% | -17.8% | -17.4%
O=C(O)c1ccc(S(=O)(=O)c2ccccc2[N+](=O)[O-])cc1 | -12.9% | -10.3% | -35.8% | -19% | -12.1% | -38.6%
O=C1c2ccccc2-c2c1cccc2[N+](=O)[O-] | 48% | 23.9% | 9.55% | -62.5% | -18.3% | 42.5%
CSc1nc(N)n2nc(C)cc2n1 | -9.3% | -13.7% | 10.2% | 6.9% | 33.3% | -3.8%
COc1cc(C(C)c2cc3c(cc2OCCNC(=O)COc2cc4c(cc2C(C)c2cc(OC)c(OC)c(OC)c2)OCO4)OCO3)cc(OC)c1OC (centres undefined) | -31.9% | -28.6% | -25.6% | 4.8% | -19.6% | -24.9%
CCCCCCCCCCCCCCC(=O)OCCN(C)C | -3.6% | -18% | 1.45% | -18.2% | 8.35% | -10.1%
CCOC(=O)C1=NC(c2ccccc2)(c2ccccc2)OC1=C(Cl)Cl | 0.8% | -16.4% | -0.2% | 19.8% | -11.4% | -10.5%
CNC(=S)SCc1ccc(Cl)cc1 | -10.6% | -12.5% | 11.4% | -36.6% | 40.8% | 2.7%
CC(=O)C/C(C)=N\NC(=O)c1ccc([N+](=O)[O-])cc1 | -6.15% | -16.8% | 5.65% | 7.35% | 9.9% | 19.6%
CCOC(=O)NC(=O)c1cn(CCN2CCN(c3ncnc4nc[nH]c34)CC2)c(=O)[nH]c1=O | 18.9% | 16.6% | 14.4% | 12.7% | -4.3% | 23.1%
CCN(CC)CCOC(=O)c1ccc(N=Nc2ccc(O)cc2O)cc1 | -12.8% | -2.7% | -1.3% | -21.7% | -24.5% | -17.1%
CCCCCCCCCCCC(=O)c1c(O)cccc1O | -10.1% | -16.1% | 7.75% | 16.9% | 10.7% | -20.1%
O=[N+]([O-])c1ccc(-c2csc(N=Nc3c(O)[nH]c4ccccc34)n2)cc1 | -31.2% | -20.2% | -22.4% | -16.7% | -31.4% | -46.4%
CCOC(=O)CCCCCCCCCC[N+](CC)(CC)CC(=O)c1ccc(NC(C)=O)cc1 | -1.05% | -2.35% | 3.5% | 12.3% | 16.8% | -0.1%
O=Ic1ccccc1 | 16.6% | 0.2% | 1.5% | 10.9% | -0.3% | -8.8%
CC(C)Oc1c(N(C)CCO)c2cc(Cl)ccc2oc1=O | -6.1% | 12.4% | 3.45% | 19.6% | 5.75% | 3.05%
CCCCCCCCCCCCCCCSc1ccc2ccccc2c1 | -17% | 1.35% | -5.2% | -25.2% | -13.8% | -13.5%
Cc1ccccc1SCC(N)=O | 6.55% | 9.1% | -0.85% | -12.1% | 5.35% | -0.7%
CCOC(=O)C(/C=N/C(=S)Nc1c(C)cccc1C)=C(/O)c1ccccc1 | -50.3% | -21.6% | -26.1% | -18.6% | -21.2% | -33.4%
CCOC(=O)C(Cc1c[nH]c2ccccc12)NC(=O)C1(O)C(O)C2(CC)C=CCN3CCC4(c5cc(C6(C(=O)OC)CC7CC(CC)CN(CCc8c6[nH]c6ccccc86)C7)c(OC)cc5N(C)C14)C32 (centres undefined) | 20.8% | 20.2% | 7.75% | 32.4% | 17% | 6.2%

Structure (SMILES) | growth inhibition [1] | growth inhibition [2] | growth inhibition [3] | growth inhibition [4] | growth inhibition [5] | growth inhibition [6]
NC(=O)C(=Cn1c(=S)[nH]c2ccccc21)C(N)=O | -51.9% | -23.2% | -19.1% | -0.5% | -1.8% | -28.2%
Brc1cccc2ccccc12 | 23.6% | -13.9% | 0.7% | -38% | -12.3% | 6.85%
Cc1ccc2nc(CC(=O)c3ccc(F)cc3)c(=O)[nH]c2c1 | 1.85% | 18.8% | 16.1% | 27.8% | 18.1% | 34.9%
C1CCC(NCCNC2CCCCC2)CC1 | 11.8% | -16.9% | 5.5% | 18.6% | -2.8% | 10.3%
Nc1nc2nc(-c3ccccc3)[nH]c2c(=O)[nH]1 | -3.7% | 6.75% | -0.15% | -52.2% | -15.1% | -12.4%
CCN(CC)CCc1c2c(nc3ccccc13)C(=O)c1cccnc1C2=O | 84.3% (active) | 66.3% | 84% (active) | 74.4% (active) | 79.2% (active) | -21.5%
Cc1nccn1C(C)c1ccccc1 (centres undefined) | -9.8% | -19.9% | -16.2% | -95.3% | 0.35% | -25.4%
CSC(=O)c1sc(SC)[n+](-c2ccccc2)c1O | 4.95% | -20.2% | -1% | -5.5% | -13.3% | -7.9%
COc1cccc2c1C(=O)c1c(O)c3c(c(O)c1C2=O)CC(O)(C(O)CO)CC3OC1CC(N2CCSCC2)C(O)C(C)O1 (centres undefined) | 87.7% (active) | 87.5% (active) | 88% (active) | 84% (active) | 85.8% (active) | 90.3% (active)
O=CC(NC(=O)C(O)C(O)C(O)C(O)CO)C(O)C(O)C(O)CO (centres undefined) | -13.2% | 6.8% | -1.45% | -40% | -0.95% | 1.15%
CC(=O)OC(C)(C#N)C(C)(C#N)OC(C)=O (centres undefined) | -13.3% | -6.4% | -1.1% | -37.1% | -8.75% | -20.3%
CC(COCc1ccccc1)NCc1ccccc1 (centres undefined) | -7.35% | -27.6% | 9.3% | -9.15% | -3.35% | 13.2%
COc1ccc([N+](=O)[O-])cc1NC(=O)N/N=C(\C)C(C)(C)C | 5.2% | 18.2% | 8.8% | -9.35% | 3.4% | 6.3%
C/C=C/c1ccc(O)c(OC)c1 | 13.1% | -11.6% | 4.85% | -5.95% | -3.25% | -9.3%
CCOC(=O)c1c(SC(=O)c2ccc(C(C)(C)C)cc2)n(-c2ccccc2)c(=S)n(-c2ccccc2)c1=O | 31.1% | 0.55% | 26.8% | 6.45% | 40% | 18.9%
Brc1ccc(Br)c2nc(/C=C/c3ccccc3)ccc12 | 11.8% | 1.85% | -7% | -22.6% | 2.45% | 8.25%
COc1ccc2c(c1)C(=O)N1CCOC1C2C(=O)O (centres undefined) | 0.1% | -31.8% | -9.5% | 11.3% | -0.8% | -30.3%
CCCCN=CC(Cl)(Cl)C(=O)OCC | -13.2% | -21.6% | -8.35% | 4.05% | -10.9% | -19.7%
CCCOC(=O)c1c(C)c(C)cc(C)c1C | 5.9% | 1.75% | 14.6% | 11.8% | -1.3% | -12.3%
